In ChEMBL document CHEMBL3988442, “University of Dundee, Small-Polar-MMV Screening Library” (2021):

Experiments:
[1] = molecular target: T1, Aspartate--tRNA(Asp/Asn) ligase (Mycobacterium tuberculosis (strain ATCC 25618 / H37Rv)) (UniProt P9WFW3); experiment: Assay for Asp RNA synthetase-1 from Mycobacterium tuberculosis; format: functional; set-up: scale not given: direction of the effect not stated beside the values; details: 30 µM; note: in the data most compounds retested in dose-response had high values
T1 sequence (whole entry): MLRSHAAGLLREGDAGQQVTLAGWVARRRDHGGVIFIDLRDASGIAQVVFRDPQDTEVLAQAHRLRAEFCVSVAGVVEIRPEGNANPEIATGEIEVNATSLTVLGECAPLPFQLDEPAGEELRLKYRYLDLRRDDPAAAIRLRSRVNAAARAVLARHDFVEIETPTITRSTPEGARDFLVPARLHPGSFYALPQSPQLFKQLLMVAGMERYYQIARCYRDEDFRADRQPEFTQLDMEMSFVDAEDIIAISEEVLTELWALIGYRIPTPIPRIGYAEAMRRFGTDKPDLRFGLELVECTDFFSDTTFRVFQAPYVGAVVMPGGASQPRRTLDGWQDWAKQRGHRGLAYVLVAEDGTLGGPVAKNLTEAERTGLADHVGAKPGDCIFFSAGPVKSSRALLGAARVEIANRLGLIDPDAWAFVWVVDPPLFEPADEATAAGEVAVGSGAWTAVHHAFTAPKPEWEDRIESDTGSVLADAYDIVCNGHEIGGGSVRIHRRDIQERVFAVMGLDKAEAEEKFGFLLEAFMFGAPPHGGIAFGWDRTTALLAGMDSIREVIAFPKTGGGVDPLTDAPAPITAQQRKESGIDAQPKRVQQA

[2] = molecular target: Shiga toxin 2 (Escherichia coli O157:H7) (UniProt P09385+P09386); experiment: E. coli 0.157:H7 Shiga Toxin SOP - stx2 screening assay; format: functional; set-up: scale not given: direction of the effect not stated beside the values; details: 30 µM

SMILES	Percent Effect [1]	Percent Effect [2]
CCc1cc(C)c(C(=O)N2CCCC2CC(=O)c2cnn(C)c2)o1 (stereo not drawn)	-2.02%	19.9%
Cc1ccccc1C(=O)NCc1ccc(N2CCNC(=O)C2)c(F)c1	-0.569%	0.0326%
CN(C)C(=O)CNC(=O)CCn1ncc2c(Cl)cccc21	-0.813%	-27.9%
Cn1cc(CN2CCC3(C2)CN(Cc2ccsc2)C3)cn1	1.9%	-10.4%
CNc1nc(CNC(=O)Nc2ccccc2-c2noc(C)n2)cs1	-2.92%	13.1%
CC(=O)N1CCN(C)CC(COCc2ccccc2)C1 (stereo not drawn)	-1.62%	-22.4%
CCn1cnnc1CNC(=O)c1cc(Cl)ccc1OC	0.48%	-24.3%
CN(C)C(=O)CN1C(=O)CCC12CCN(Cc1cccn1C)CC2	4.89%	0.848%
CCc1noc(C)c1C(=O)N(C)Cc1ncc(C)c(OC)c1C	-1.73%	16.8%
O=C(NCCN1CCOCC1)NCC(O)c1cccc(F)c1 (stereo not drawn)	2.52%	4.91%
CC(OCC1CC1)C(=O)N1CCCN(c2ncccc2C#N)CC1 (stereo not drawn)	2.42%	27.5%
N#Cc1cccc(S(=O)(=O)N2CCCCC2CCN2CCCC2=O)c1 (stereo not drawn)	-2.87%	-20.4%
CC(C)c1noc(CCCC(=O)NC2CCS(=O)(=O)C2)n1 (stereo not drawn)	0.955%	-17.4%
c1cnc(NCc2noc3c2CN(CCN2CCCC2)CC3)nc1	1.46%	-35.5%
CCNC(=O)CN1CCCN(C(=O)C2CCCc3[nH]ncc32)CC1 (stereo not drawn)	-3.09%	-2%
O=C(c1cnccn1)N1CCN(Cc2csc(-c3ccccc3)n2)CC1	1.34%	26.4%
COc1cccc(N2CCN(CC(O)c3cc(C)sc3C)CC2)c1 (stereo not drawn)	0.432%	6.38%
CCc1ncc(CNC2CC(=O)N(CCc3cccc(Cl)c3)C2)cn1 (stereo not drawn)	-0.729%	-24.9%
FC(F)(F)c1cccc(C2(CNCc3ccncc3)CCOCC2)c1	2.66%	-27.1%
O=C(CC1CCCC1)NCCn1ccc(-c2ccncc2)n1	7.45%	3.58%
CC(C(=O)NCCOc1cccc(Cl)c1)n1cncn1 (stereo not drawn)	4.65%	-10.9%
CCOc1ccc(C#N)cc1NCC(=O)Nc1cc(F)ccc1F	-5.91%	5.62%
CCN1CCN(c2ccc(F)cc2C(C)NCc2ccncc2)CC1 (stereo not drawn)	-0.494%	14.3%
CCOCC1CN(C(=O)N(C)C)Cc2nn(C)cc21 (stereo not drawn)	7.75%	-4.03%
COCC1CC2(CCN(C(=O)c3cccc(C)c3)CC2)CO1 (stereo not drawn)	-0.131%	-2.68%

SMILES	Percent Effect [1]	Percent Effect [2]
Cc1nc2ccccc2c(=O)n1CCC(=O)N1CCNC(=O)C1	-5.81%	27.4%
CC(=O)NC1CCCN(C(=O)NCc2cccnc2-n2cccn2)C1 (stereo not drawn)	-3.6%	-14.7%
CCn1ncc(Br)c1CN(C)S(=O)(=O)c1ccc(C)cc1	0.0735%	-7.09%
CN(C)c1ccccc1C(=O)N1C[C@@H](CN2CCCCC2)[C@@H](CO)C1	-5.26%	17.7%
CC(=O)N(Cc1ncc(C(C)C)o1)C1CCN(Cc2nccn2C)C1 (stereo not drawn)	3.99%	17.4%
COc1ccc(C2Nc3cc(Cl)ccc3C3=NCCN32)cc1OC (stereo not drawn)	-3.07%	-59.6%
O=C(CCn1cncn1)NC1(c2cccc(Br)c2)CCC1	8.08%	-21.1%
O=C(CCn1ccccc1=O)Nc1ccc(F)c(Cl)c1	5.06%	-7.92%
CCN1CC2(CC1=O)CN(Cc1cnn(C)c1)CCN(C(C)=O)C2 (stereo not drawn)	1.68%	-2.37%
CC(=O)N1CC[C@H]2OCC[C@@H](C(=O)N3CCCCO3)[C@@H]2C1	0.958%	-16.9%
CCOc1ncccc1CNC(=O)Nc1ccc(N(C)C)nc1	3.77%	-48.5%
CCOCCC(=O)Nc1cccc(Oc2ccccn2)c1	5.81%	-31.9%
CN(CC(=O)N(C)C1CCCCC1)C1CCc2ccccc21 (stereo not drawn)	0.433%	34.7%
CC(NC(=O)NCCCn1cncn1)c1ccc2c(c1)OCCO2 (stereo not drawn)	0.175%	17.4%
COCCCN1CCCN(C(C)c2nc(C3CC3)no2)CC1 (stereo not drawn)	-9.76%	-23.4%
CCc1n[nH]c(C2CN(C(=O)c3nc(C)ncc3Cl)CCO2)n1 (stereo not drawn)	0%	-0.974%
Cc1cccc(CN2CCc3ncnc(C)c3CC2)n1	-0.616%	-16.2%
Cn1ccc(C(=O)NC2CCN(c3ncccn3)CC2)cc1=O	4.84%	24.2%
Cc1nc(CN2CCO[C@@H]3CN(C(=O)NC(C)C)CC[C@@H]3C2)cs1	3.49%	-4.73%
CCC1CN(CC(=O)Nc2sccc2C#N)CCO1 (stereo not drawn)	-2.46%	32.6%
OC(CN1CCOCC1)c1ccc(OC(F)(F)F)cc1 (stereo not drawn)	-1.62%	13.6%
Cc1cnn(CC2CCCN2CC(=O)N(C)Cc2ccc(C)o2)c1 (stereo not drawn)	0.457%	-11.2%
O=C(COCC1CC1)N1CCCC(n2ccnc2)C1 (stereo not drawn)	0.946%	-26.2%
Cc1ccc(-n2nnc(C(=O)Nc3cc(C)nn3C)c2C2CC2)cc1	-2.8%	34.4%
CC(C)Cc1cc(C(=O)N2CCCC(n3cncn3)C2)[nH]n1 (stereo not drawn)	-3.97%	2.44%

SMILES	Percent Effect [1]	Percent Effect [2]
O=C(NCC(Cc1cccc(F)c1)N1CCCC1=O)c1cnccn1 (stereo not drawn)	-5.12%	-15.9%
CC(=O)N1CCC(c2cncc(Oc3ccccc3)n2)CC1	0.485%	3.32%
CN(Cc1cnn(-c2ccccc2)n1)CC1CCCN1c1cccnn1 (stereo not drawn)	1.85%	16%
Clc1ccc2cccnc2c1CN1CCCC1Cn1cncn1 (stereo not drawn)	-0.524%	0.609%
CN(C)C(=O)CN1CCC2(CCN(Cc3nccs3)CC2)C1=O	7.45%	-16.7%
Cc1cn2c(n1)CCC(NC(=O)CCC(F)(F)F)C2 (stereo not drawn)	-0.225%	5.05%
CNC(=O)CS(=O)(=O)C1CCN(S(=O)(=O)C2CC2)CC1	1.09%	-3.71%
CCn1c(CN2CCCN(C(=O)OC)CC2)nc2c(F)cccc21	-0.656%	36.3%
COc1ccccc1CC1CCCN(CC(N)=O)C1 (stereo not drawn)	-3.29%	28.2%
Cc1ccc(C(N)c2cccc(S(C)(=O)=O)c2)cc1 (stereo not drawn)	-0.691%	-0.145%
O=C(CCn1cnnc1)N1CCCC(c2ncc[nH]2)C1 (stereo not drawn)	5.32%	-29.4%
CC(C)COC(C)C(=O)NCc1cc(F)cc(F)c1 (stereo not drawn)	-4.79%	27.6%
COc1cccc(CNC(=O)CC2CSc3ncc(C)c(=O)n32)c1 (stereo not drawn)	1.5%	6.98%
CNS(=O)(=O)c1ccc(C(=O)N2CCCC2Cc2ccccc2)o1 (stereo not drawn)	-3.06%	18.2%
CC(N(C)Cc1nc2c(cnn2C)c(=O)[nH]1)C(C)(C)C (stereo not drawn)	5.45%	28.9%
CN(C)c1nc2c(c(=O)[nH]1)CCN(C(=O)c1cccc3nccnc13)C2	4.01%	-35%
Cc1noc(CN(Cc2ccc3c(c2)OCO3)Cc2ccc(C)o2)n1	13.9%	29%
Cn1cccc1C(=O)N1CCCC2(CCCN2Cc2cccnc2)C1 (stereo not drawn)	7.03%	19.4%
CCOC(=O)c1sc(NC(=O)CN(C)S(C)(=O)=O)c(C#N)c1C	-4.94%	2.91%
OC1CCN(Cc2cc3c(cc2Br)OCCO3)CC1	2.56%	-8.4%
Cc1nc(C)n(CC2CN(Cc3cccc(C#N)c3)CCO2)n1 (stereo not drawn)	3.11%	20.9%
O=S(=O)(c1cccs1)N1CC[C@H](O)[C@@H]1Cc1ccncc1	-0.474%	2.87%
CCOC(=O)NC(C(=O)NCc1ccc(N2CCCCC2)nc1)C(C)C (stereo not drawn)	-3.06%	21.9%
Cc1cc(C)n(CC2CCCN2CCCS(=O)(=O)N(C)C)n1 (stereo not drawn)	2.38%	0.632%
